Screens deposited in PubChem by Broad Institute.
Hits are enriched below; roughly 6.7% of the tested compounds scored in any of these assays.
Pf_Dd2_inh: inhibitors of Plasmodium falciparum Dd2 growth | activity change, % at 10 µM | P. falciparum Dd2 growth, SYBR Green, 72 h; hits give low values | actives 2.3% (n = 94,000); in the data active = activity change below about -80%; inconclusive = no clear call, values can overlap the other calls
T_cruzi_growth-1: inhibitors of T. cruzi proliferation. inhibition, % at 8.34 µM. T. cruzi beta-gal in NIH3T3, GalScreen luminescence, 90 h. actives 5.9% (n = 77,000);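 active = mean inhibition above about 93%, with at least 55% of replicates each passing it, limit read from the data, passing the limit was not always enough; inconclusive = only one of those two conditions holds; inactive = neither condition holds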
C_diff_HTS: inhibitors of Clostridium difficile growth; actives 0.25% (n = 86,000); growth activity, negative = inhibition, % at 16 µg/mL (by protocol); Clostridium difficile clinical isolate growth, OD600, 24 h; hits give low values;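 active = mean growth activity at or below -80% and every replicate also at or below -80%; inconclusive = mean at or below -80% but some replicate above -80%; inactive = mean growth activity above -80%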;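 also: 0% = DMSO wells and -100% = levofloxacin 16 µg/mL wells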
T_cruzi_growth-2: blocks T. cruzi growth in NIH3T3 host cells; shares compounds with T_cruzi_growth-1; T. cruzi beta-gal in NIH3T3, GalScreen luminescence, 90 h; inhibition, % at 8.35 µM; actives 72% (n = 5,600);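 active = mean replicate inhibition above about 95% and at least 55% of replicates individually reaching it, limit read from the data; inconclusive = only one of the two criteria is met; inactive = neither criterion is met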
T_cruzi_growth-3: inhibitors of T. cruzi proliferation; shares compounds with T_cruzi_growth-1; T. cruzi beta-gal in NIH3T3, GalScreen luminescence, 90 h; inhibition, % at 2.09 µM; actives 21% (n = 5,600); AID 651740;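 active = mean inhibition above about 95%, with at least 55% of replicates also reaching it, limit read from the data; inconclusive = meets just one of the two conditions; inactive = meets neither condition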;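 also: plate controls were neutral control median for no effect and positive control median for full effect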
NIH3T3_tox: NIH/3T3 (mouse) viability loss; shares compounds with T_cruzi_growth-1; actives 14% (n = 5,600); cytotoxicity (signal decrease), % at 8.35 µM; NIH/3T3 viability, CellTiter-Glo ATP luminescence, 90 h;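 active = mean signal decrease across replicates above about 35% based on untreated-well scatter, with enough replicates individually passing, limit read from the data; inconclusive = no rule stated though some were filed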;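 also: 0% = median of neutral control wells and 100% = median of positive control wells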
3T3_cytotox_2: cytotoxicity in mouse NIH/3T3 fibroblasts; NIH/3T3 viability, CellTiter-Glo ATP luminescence, 90 h; AID 651744; actives 56% (n = 5,600); shares compounds with T_cruzi_growth-1; inhibition, % at 24.9 µM;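 active = mean loss of cell viability signal at or above a set limit, and enough replicates individually reaching it; inconclusive = meets only the mean limit or only the replicate share; inactive = meets neither condition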;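 also: 0% = median of neutral control wells and 100% = median of positive control wells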
* = called active by the depositor; ? = inconclusive; nt = not tested or not shown.

SMILES Pf_Dd2_inh T_cruzi_growth-1 C_diff_HTS T_cruzi_growth-2 T_cruzi_growth-3 NIH3T3_tox 3T3_cytotox_2
COc1ccc(NC(=O)Nc2ccc3c(c2)C(=O)N([C@@H](C)CO)C[C@H](C)[C@H](CN(C)C(=O)Nc2ccc(OC)cc2)OCCCC[C@H](C)O3)cc1 1 49 nt nt nt nt nt
C[C@H]1CCCCO[C@@H](CN(C)S(=O)(=O)c2cccs2)[C@@H](C)CN([C@@H](C)CO)C(=O)c2cc(NC(=O)C3CCCCC3)ccc2O1 -70 32 -6 nt nt nt nt
CCC(=O)N[C@@H]1CC[C@@H](CC(=O)NCCN2CCCCC2)O[C@@H]1CO 7 -75 nt nt nt nt nt
O=C(Cc1ccccc1)N1CC(=O)N2[C@H](CO)[C@@H](c3ccc(-c4cccc(F)c4)cc3)[C@@H]2C1 -55 nt 6 nt nt nt nt
C[C@@H]1CN([C@H](C)CO)C(=O)c2cc(NC(=O)C3CC3)ccc2O[C@@H]1CN(C)CC1CCCCC1 34 -45 7 nt nt nt nt
CCC(=O)N1[C@H](C(=O)Nc2ccccc2)[C@@H](CO)[C@@H]2Cn3c(ccc(C4=CCCC4)c3=O)[C@@H]21 7 5 -4 nt nt nt nt
C[C@@H]1CN([C@H](C)CO)S(=O)(=O)c2ccc(-c3cccnc3)cc2O[C@@H]1CN(C)Cc1cccnc1 9 42 6 nt nt nt nt
COc1ccc(S(=O)(=O)Nc2ccc3c(c2)C(=O)N([C@@H](C)CO)C[C@@H](C)[C@H](CN(C)S(=O)(=O)c2ccc(C)cc2)OCCCC[C@@H](C)O3)cc1 -60 nt nt nt nt nt nt
C[C@H](CO)N1C[C@H](C)[C@H](CN(C)S(=O)(=O)c2ccccc2)OCCCC[C@H](C)Oc2ccc(NC(=O)Nc3ccccc3)cc2C1=O -36 100* nt 108* 65 -10 54*
Cc1cccc(S(=O)(=O)N2CCCCN3[C@H](C2)[C@H](c2ccc(C#C[C@H](C)O)cc2)[C@@H]3CO)c1 -17 110* 16 110* 63 41* 14
C[C@@H]1CN([C@H](C)CO)S(=O)(=O)c2ccc(-c3cncnc3)cc2O[C@@H]1CN(C)Cc1cncnc1 46 25 -2 nt nt nt nt
C[C@H](CO)N1C[C@H](C)[C@@H](CN(C)S(=O)(=O)c2ccc(Cl)cc2)OCCCC[C@H](C)Oc2ccc(NC(=O)NC3CCCCC3)cc2C1=O nt 106* -1 109* 75 -10 0
Cc1noc(C)c1S(=O)(=O)N(C)C[C@H]1OCCCC[C@@H](C)Oc2ccc(NC(=O)Nc3ccccc3)cc2C(=O)N([C@@H](C)CO)C[C@@H]1C -79 nt -8 nt nt nt nt
OC[C@@H]1[C@@H](c2ccc(-c3ccc(F)cc3)cc2)[C@H]2CN(Cc3cccnc3)CCCCN12 -45 113* -2 53 20 28 102*
CC(C)NC(=O)N1CC[C@@H]2[C@H]1c1cc(-c3cccc(F)c3)ccc1N(C)[C@H]2CO -36 75 -6 nt nt nt nt
CC(C)C#Cc1ccc2c(c1)O[C@@H](CN(C)C(=O)c1ccncc1)[C@@H](C)CN([C@@H](C)CO)S2(=O)=O 2 102* -1 100* ? 23 45*
C[C@H](CO)N1C[C@H](C)[C@H](CN(C)Cc2ccc(-c3ccccc3)cc2)Oc2c(NC(=O)c3ccc(-c4nccs4)cc3)cccc2C1=O -52 73 26 nt nt nt nt
CO[C@@H]1CN(C)C(=O)c2cc(NC(=O)c3cnccn3)ccc2OC[C@@H](C)N(CCC(F)(F)F)C[C@H]1C 12 16 -1 nt nt nt nt
O=C(C1CCCC1)N1[C@@H](CO)[C@@H]2c3ccccc3N(S(=O)(=O)c3ccccc3)C[C@@H]21 -22 87 -5 nt nt nt nt
C[C@H]1CCCCO[C@@H](CN(C)S(=O)(=O)c2ccc(Cl)cc2)[C@@H](C)CN([C@@H](C)CO)C(=O)c2cc(N(C)C)ccc2O1 nt 54 0 nt nt nt nt
COc1ccccc1S(=O)(=O)N(C)C[C@H]1Oc2ncc(-c3ccc(C)cc3)cc2C(=O)N([C@@H](C)CO)C[C@@H]1C -51 111* 15 103* 61 25 42*
C[C@@H]1CCCCO[C@H](CN(C)S(=O)(=O)c2ccc(F)cc2)[C@H](C)CN([C@H](C)CO)C(=O)c2cc(NC(=O)Nc3cccc4ccccc34)ccc2O1 -79 101* -5 104* 108* -12 15
COc1ccc(NC(=O)Nc2ccc3c(c2)C(=O)N([C@@H](C)CO)C[C@@H](C)[C@@H](CN(C)S(=O)(=O)c2ccc(F)cc2)OCCCC[C@H](C)O3)cc1 -27 37 10 nt nt nt nt
CCNC(=O)C[C@H]1CC[C@@H]2[C@H](COc3ccc(NC(=O)c4ccccc4)cc3C(=O)N2C)O1 -6 -27 0 nt nt nt nt
COc1ccc(S(=O)(=O)N(C)C[C@@H]2Oc3ccc(N(C)C)cc3C(=O)N([C@@H](C)CO)C[C@H]2C)cc1 -3 27 1 nt nt nt nt
SMILES Pf_Dd2_inh T_cruzi_growth-1 C_diff_HTS T_cruzi_growth-2 T_cruzi_growth-3 NIH3T3_tox 3T3_cytotox_2
C[C@H](CO)N1C[C@H](C)[C@@H](CN(C)Cc2ccc(Cl)c(Cl)c2)Oc2ccc(NC(=O)C3CC3)cc2CC1=O -16 115* 2 105* 53 0 6
CO[C@@H]1CN(C)C(=O)c2cc(NC(=O)c3cnccn3)ccc2OC[C@H](C)N(CCc2ccccc2)C[C@H]1C -42 nt nt nt nt nt nt
CCNC(=O)[C@@H]1[C@@H](CO)[C@@H]2Cn3c(ccc(/C=C/c4ccccc4)c3=O)[C@H]1N2 12 31 4 nt nt nt nt
C[C@H]1CCCCO[C@H](CN(C)C(=O)Nc2ccc(C(F)(F)F)cc2)[C@@H](C)CN([C@@H](C)CO)C(=O)c2cc(NC(=O)Nc3ccc4c(c3)OCO4)ccc2O1 -85* 107* -4 102* 110* 13 -3
COc1cccc(S(=O)(=O)N(C)C[C@H]2Oc3cc(C#CCN(C)C)ccc3S(=O)(=O)N([C@@H](C)CO)C[C@H]2C)c1 -65 57 11 nt nt nt nt
CCCNC(=O)N1C[C@@H](C)[C@H](OC)CN(C)C(=O)c2cc(NC(=O)CCC)ccc2OC[C@H]1C -2 46 nt nt nt nt nt
C[C@H](CO)N1C[C@H](C)[C@H](CN(C)Cc2ccc(Cl)c(Cl)c2)Oc2ccc(NC(=O)Nc3cccc4ccccc34)cc2CC1=O -22 79 -7 nt nt nt nt
COc1cccc(CN(C)C[C@H]2OCc3ccccc3-c3ccccc3C(=O)N([C@@H](C)CO)C[C@H]2C)c1 -48 ? 6 87 11 6 -10
